These results are taken from PubChem BioAssay (NCATS).

In assay [1] the test system is ICS. In words: qHTS profiling for inhibitors of Plasmodium falciparum proliferation (AID 504749). Note: potency is the fitted concentration of half-maximal effect. The conditions noted are these: P. falciparum in erythrocytes, SYBR Green DNA, 72 h; series mostly up to 28.7 µM. The gist of the method: (§1)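 In a 72 h erythrocytic culture (37 C, humidified, 5% CO2) at 2.5% hematocrit and 0.3% starting parasitemia, compounds were tested; SYBR Green I in detergent lysis buffer stained parasite DNA overnight.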
For orientation: In qHTS, concentration-response curves come from the screen itself.

Assay [2] has as its system JCK. Described as above. Conditions: P. falciparum in erythrocytes, SYBR Green DNA, 72 h; series mostly up to 28.7 µM. The gist of the method:
as §1

Assay [3] concerns N140. Described as above. The conditions noted are these: P. falciparum in erythrocytes, SYBR Green DNA, 72 h; series mostly up to 28.7 µM. The gist of the method:
as §1

Assay [4] relates to P93_24. Described as above. Conditions: P. falciparum in erythrocytes, SYBR Green DNA, 72 h; series mostly up to 28.7 µM. The gist of the method: as §1
For assay [5], the system named is P94_40. Described as above. Conditions: P. falciparum in erythrocytes, SYBR Green DNA, 72 h; series mostly up to 28.7 µM. Summed up:
as §1

For assay [6], the system named is PAD. The assay is described as above. Conditions: P. falciparum in erythrocytes, SYBR Green DNA, 72 h; series mostly up to 28.7 µM. Summed up:
as §1

Assay [7] concerns PC15. Described as above. Conditions: P. falciparum in erythrocytes, SYBR Green DNA, 72 h; series mostly up to 28.7 µM. Summed up:
as §1

Assay [8] concerns PC26. Described as above. Conditions: P. falciparum in erythrocytes, SYBR Green DNA, 72 h; series mostly up to 28.7 µM. The gist of the method: as §1
Assay [9] relates to PC49. Described as above. The conditions noted are these: P. falciparum in erythrocytes, SYBR Green DNA, 72 h; series mostly up to 28.7 µM. Summed up: as §1
Assay [10] concerns SC27B. The description is as above. Conditions: P. falciparum in erythrocytes, SYBR Green DNA, 72 h; series mostly up to 28.7 µM. Summed up: as §1
Assay [11] has as its system TAB109. The description is as above. The conditions noted are these: P. falciparum in erythrocytes, SYBR Green DNA, 72 h; series mostly up to 28.7 µM. Summed up: as §1
For assay [12], the system named is TAB113. The description is as above. The conditions noted are these: P. falciparum in erythrocytes, SYBR Green DNA, 72 h; series mostly up to 28.7 µM. The gist of the method: as §1
For assay [13], the system named is TAB165. The description is as above. Conditions: P. falciparum in erythrocytes, SYBR Green DNA, 72 h; series mostly up to 28.7 µM. Summed up:
as §1

Assay [14] concerns W2. The description is as above. The conditions noted are these: P. falciparum in erythrocytes, SYBR Green DNA, 72 h; series mostly up to 28.7 µM. Summed up: as §1
Assay [15] concerns CRL-7250. Nature of the assay: Cytotoxic Profiling of Annotated Libraries Using Quantitative High-Throughput Screening (AID 1296008). For max response: % is set by controls: 0 for no effect and ±100 for the full control effect. Note: potency is the fitted concentration of half-maximal effect. Conditions: Five cell lines viability, CellTiter-Glo ATP luminescence, 48-72 h; max response: active compounds read low. Summed up: (§2)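 Cytotoxicity was measured as CellTiter-Glo ATP luminescence, read after 10 min at room temperature. Compound treatment of the cells lasted 48 or 72 hr at 37 degrees Celsius in a qHTS format.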
On the technique in general: Cellular ATP, detected with luciferase, serves as a proxy for viable cell number.

For assay [16], the system named is KB-3-1. The assay is described as above. The conditions noted are these: Five cell lines viability, CellTiter-Glo ATP luminescence, 48-72 h; max response: active compounds read low. The gist of the method:
as §2

The test system of assay [17] is NIH3T3. The assay is described as above. The conditions noted are these: Five cell lines viability, CellTiter-Glo ATP luminescence, 48-72 h; max response: active compounds read low. The gist of the method:
as §2

Assay [18] concerns HaCat. Described as above. The conditions noted are these: Five cell lines viability, CellTiter-Glo ATP luminescence, 48-72 h; max response: active compounds read low. Summed up:
as §2

The subject of assay [19] is HEK293. The assay is described as above. Conditions: Five cell lines viability, CellTiter-Glo ATP luminescence, 48-72 h; max response: active compounds read low. The gist of the method: as §2
The test system of assay [20] is CRL-7250. In words: qHTS assay to identify novel small-molecules to repurpose for Merkel cell carcinoma treatment (AID 1296009). The conditions noted are these: MCC and control cell lines, CellTiter-Glo viability, 72 h; at 44.8 µM (top of the series) unless noted. The gist of the method:
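Cell viability measured by CellTiter-Glo following 72 hr compound treatment at 37 degree celsius, with NPC and MIPE libraries tested in 8- and 11-point concentration series.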

“And” between values parts separate entries of the source, which are not always exact repeats. Equal values may be shown once. Results filed as inconclusive are left out. Unmarked numbers belong to inactive results. The source made the active and inactive calls. Calls come from the whole dose curve; as a rule, active = well fitted inhibition curve with a large enough effect; inconclusive = small, poorly fitted or top-dose-only effect; inactive = flat fitted curve, though single readings scatter.
Note: nearly all actives have a fitted effect of over 60% in size.

`CCS(=O)(=O)C(C)(C)S(=O)(=O)CC`: the Potency result in assay [1], in assay [2], in assay [3], in assay [4], in assay [5] and in [6] was “inactive” each time. Also, the Potency result in assay [7], in [8], in [9], in assay [10], in assay [11] and in assay [12] was “inactive” in each case. For the same compound, the Potency entry in [13] and in assay [14] was “inactive” throughout. Moreover, the max response in [15] was -10.9%; in [16], 3.51%; in assay [17], -2.98%.

For `Oc1ccc([C@H]2CNCc3c2ccc(O)c3O)cc1O`, the result in [18] was inactive. For the same compound, the max response is -14.2% in assay [16] and -2.59% in assay [17].

Regarding `COc1cc(CC(C)N)c(OC)cc1Br` (stereo unspecified), in [19], the Potency was 14.2 µM (active). The max response in assay [18] was -6.81%; in assay [16], -7.67% and -13.5%.

In the case of `CCN(CC)CCOC(=O)C(C)(c1ccccc1)c1ccccc1`, the Potency result in [2] is “inactive”. The Potency in assay [14] was 1.35 µM (active). The max response in assay [15] was -0.0825%; in [16], -6.01%; in assay [17], 1.33%. Also, the compound was called inactive in assay [18].

Turning to `CN1C(=O)CN=C(c2ccccc2)c2cc(Cl)ccc21`, the max response in assay [18] was -27.5%; in [16], -19.7%.

On to `CC[C@]1(O)CC[C@H]2[C@@H]3CCC4=CCCC[C@@H]4[C@H]3CC[C@@]21C`, for which the Potency result in assay [2], in assay [7], in [8], in [9] and in assay [11] was “inactive” throughout. Moreover, the Potency in assay [5] was 11.2 µM (active). Besides, the max response in assay [15] is -110%.

Regarding `CCCC(C)C1(CC)C(=O)N=C(S)NC1=O` (stereo unspecified), the max response in assay [15] is -2.8%; in assay [18] it was -26.2%; in [17] it was -2.94%.

Consider `CC(=O)OC1(c2ccccc2)CCN(CCc2ccccc2)CC1`, for which the figures for the max response in assay [18], in assay [16] and in assay [17] were -10.1%, -24% and -21.5%, respectively.

In the case of `COP(=O)(OC)OC=C(Cl)Cl`, the Potency result in assay [2], in assay [3], in assay [4], in [5], in assay [6] and in [7] was “inactive” in each case. In addition, the Potency entry in assay [8], in assay [9], in assay [10], in [11], in assay [12] and in assay [13] was “inactive” each time. Also, the Potency in assay [14] was 10.7 µM (active). The compound was classed as inactive in assay [15], in assay [17] and in assay [20]. The max response in assay [18] was -7.81%.

As to `Nc1ccccc1C(=O)OCC(O)CO` (stereo unspecified), the results for the max response in assay [15] and in assay [17] were 1.8% and -1.39%, respectively.

As to `CN1CCC(N(Cc2ccccc2)c2ccccc2)CC1`, the max response is -21.6% in assay [15] and -20.5% in [17]. Moreover, in assay [18], the call was inactive.

On to `C=CC[C@]1(O)CC[C@H]2[C@@H]3CCC4=CC(=O)CCC4=C3C=C[C@@]21C`, for which the Potency in [19] is 11.9 µM (active). Besides, the results for the max response in [18] and in [16] were 1.64% and -5.35%, respectively.

Take `CC(Cc1ccccc1)NCCCCl` (stereo unspecified): the outcome in assay [15], in [18] and in assay [20] was inactive. In addition, the max response in assay [17] was 3.33%.

For `O=C(CCCCl)c1ccc(F)cc1`, the results for the max response in assay [15], in assay [18] and in assay [17] were 0.989%, 4.12% and -0.659%, respectively.

Take `CC1COC2(c3ccccc3Cl)c3cc(Cl)ccc3NC(=O)CN12` (stereo unspecified): the results for the max response in assay [15] and in [17] were -0.632% and 2.64%, respectively. Moreover, the call in assay [18] was inactive.

As to `CC1=C2[C@H]3OC(=O)[C@@H](C)[C@@H]3CC[C@@]2(C)C=CC1=O`, the max response is -1.89% in assay [19], 27.1% in assay [16] and -1.04% in assay [17]. Further, in assay [18], the compound was called inactive.

As for `CC#C[C@]1(O)CC[C@H]2[C@@H]3C[C@H](C)C4=CC(=O)CC[C@]4(C)[C@H]3CC[C@@]21C`, the Potency in [19] was 23.7 µM (active). In addition, the compound was called inactive in assay [18].

For `Clc1ccc(C(OCCN2CCCCC2)c2ccccc2)cc1` (stereo unspecified), the results for the max response in assay [18] and in assay [16] were -5.7% and -23.9%, respectively.

Consider `CO/N=C(\C(=O)O)c1csc(NC(=O)CCl)n1`, for which the call in assay [20] was inactive.

Turning to `Fc1ccc(C(c2ccc(F)cc2)N2CCNCC2)cc1`, in assay [20], the result was inactive.

As for `OC1C(O)C(O)C(O)C(O)C1O` (stereo unspecified), the compound was classed as inactive in assay [20].

Turning to `Cc1c(Cl)c(=O)oc2cc(OP(=O)(OCCCl)OCCCl)ccc12`, the Potency in [1] is 11.2 µM (active); in assay [3] it was 8.91 µM (active); in assay [4], 11.2 µM (active); in assay [5] it was 6.31 µM (active); in assay [10], 7.94 µM (active); in assay [11], 10 µM (active). For the same compound, the Potency in [12] was 10 µM (active); in assay [13], 7.08 µM (active); in assay [14], 6.75 µM (active). Further, the Potency entry in assay [7] and in assay [9] was “inactive” each time. In addition, the max response in assay [18] was 1.96%; in [16], -0.0609%; in assay [17], -22.4%.

With `CCC(=O)O[C@]1(C(=O)SCF)[C@H](C)C[C@H]2[C@@H]3C[C@H](F)C4=CC(=O)C=C[C@]4(C)[C@@]3(F)[C@@H](O)C[C@@]21C`, the outcome in [20] was inactive.

Consider `CN(C)CCCOC1(Cc2ccccc2)CCCCCC1`, for which the call in assay [20] was inactive.

For the compound `COc1ccc2[nH]c(S(=O)Cc3ncc(C)c(OC)c3C)nc2n1` (stereo unspecified), in assay [20], the compound was called inactive.

Turning to `COc1ccc2c3c1O[C@H]1[C@@H](O)C=C[C@H]4[C@@H](C2)N(C)CC[C@@]341`, in assay [16], the max response is -15%.

Turning to `CCOc1ccccc1O[C@H](c1ccccc1)[C@H]1CNCCO1`, the result in assay [20] was inactive.

In the case of `O=S1(=O)OC(c2ccc(O)cc2)(c2ccc(O)cc2)c2ccccc21`, the call in [20] was inactive.

In the case of `CCN(CC)CC(=O)OCC(=O)[C@@]1(O)CC[C@H]2[C@@H]3CCC4=CC(=O)CC[C@]4(C)[C@H]3[C@@H](O)C[C@@]21C`, the result in assay [20] was inactive.
